Results on 59 compounds are retold here after ChEMBL document CHEMBL3988442, “University of Dundee, Small-Polar-MMV Screening Library” (2021).

The subject of this assay is Trypanosoma brucei. As to the kind of experiment: Trypanosoma brucei 72 hour study. The assay is classed as functional, organism-based. More on the design: scale not given: in the data most compounds retested in dose-response had high values.

In all, about 66,000 compounds went through this assay and about 960 (1.5%) showed an effect of 50% or more. The list comes from a sample in which strong results are over-represented; it also holds similar structures and randomly drawn compounds.

Regarding `O=C(CO)N1CCC(CCc2ccnc(Nc3cnccn3)c2)CC1`, the “Percent Effect” value (30.3 µM, […]) is 12.44%.

For `CNC(=O)c1ccc(CN(C)C(=O)Nc2nnc(C(C)C)s2)cc1`, the “Percent Effect” value (30 µM, 30.03 µM) is listed as 1.168%. On the same count and under the same terms, to `Cc1noc(C(C)N2CCN(CCC(=O)N3CCOCC3)CC2)n1` (centres undefined) belongs -18.56%. With `FC1(F)CCN(Cc2ccncc2)CC12CCN(c1cccnc1)C2.O=C(O)C(F)(F)F.O=C(O)C(F)(F)F.O=C(O)C(F)(F)F` (centres undefined), the “Percent Effect” value (30.3 µM, […]) is recorded as -14.72%. With `CCC(=O)N1CCN(C(=O)CCn2cc(Cl)cn2)[C@H]2CS(=O)(=O)C[C@H]21`, the “Percent Effect” value (30 µM, 30.03 µM) is 35.1%. On the same count and under the same terms, to `CCC(=O)Nc1ccc2c(ccn2CCOC)c1` belongs 30.95%. For `CC(C)CNC(=O)[C@H]1CCS(=O)(=O)[C@@H]2CN(Cc3ccc(Cl)cc3)C[C@H]12.O=C(O)C(F)(F)F`, the “Percent Effect” value (30 µM, 30.03 µM) was 63.22%.

As for `Cc1cc(N2C[C@H](C3CC3)[C@@H](N)C2)nc(N2CCCCC2)n1`, the “Percent Effect” value (30 µM, 30.03 µM) is -8.75%. With `CCN(CC)S(=O)(=O)c1ccc(CNC(=O)c2cc(C)on2)cc1`, the “Percent Effect” value (30.3 µM, […]) was found to be 58.42%. Regarding `Cc1cc(CCC(N)=O)cc(C2CCCN2Cc2cnc(C)nc2)n1` (centres undefined), the “Percent Effect” value (30.3 µM, […]) is -5.889%. Still for that read-out and setting: the figure for `Cc1nc(-c2ccc(F)cc2)cc(C2CCNCC2)n1` is -5.19%. For `O=C(O)C(F)(F)F.O=C(O)C(F)(F)F.O=C(c1ccncc1)N1CCC2(CC1)CCN(Cc1ccccn1)C2=O`, the “Percent Effect” value (30 µM, 30.03 µM) is -9.957%. Take `Cc1ccc(C(=O)N2C[C@@H](OCc3cccnc3)[C@H]3OCCC[C@@H]32)o1.O=C(O)C(F)(F)F`: under “30 µM, 30.03 µM”, the “Percent Effect” value amounted to 5.646%. Take `Cl.O[C@@H]1CN(Cc2ccc(F)cc2)CC[C@H]1NCc1ccccn1`: the “Percent Effect” value (30.3 µM, […]) stood at 5.839%. With `O=C(O)C(F)(F)F.O=C(O)C(F)(F)F.O=C(c1n[nH]c2c1CN(C1CCOC1)CC2)N1CCCC1` (centres undefined), the “Percent Effect” value (30.3 µM, […]) was 8.032%. Regarding `COc1ccc(CNc2ncc(-c3cc(C)no3)c(C(C)C)n2)cc1`, the “Percent Effect” value (30.3 µM, […]) is 46.49%. As for `CN(Cc1cccnc1)C1CC2(CCN(c3ccccn3)CC2)C1.O=C(O)C(F)(F)F.O=C(O)C(F)(F)F.O=C(O)C(F)(F)F`, the “Percent Effect” value (30 µM, 30.03 µM) came to 54.5%. On to `Cl.O=S(=O)(N1CCCC1)N1C[C@@H](c2cccc(F)c2)[C@@H]2NCCCCC[C@H]21`, for which, for the setting “30.3 µM, […]”, the “Percent Effect” value was -12.23%. With `Cc1nc(N)nc(C)c1CC(=O)NCc1ccc2nonc2c1`, the “Percent Effect” value (30 µM, 30.03 µM) is -40.59%.

For `Cc1cc2c(=O)n(CC(=O)N3CCn4cccc4C3C(C)C)cnc2s1` (centres undefined), the “Percent Effect” value (30.3 µM, […]) worked out at -7.761%. As to `CCNc1ccnc(N2Cc3cnc(CC(C)C)nc3C2)n1`, where the note is “30 µM, 30.03 µM”, the “Percent Effect” value is recorded as 7.855%. On to `CN(C)CCCNC(=O)c1cnc(Cc2ccc(F)cc2)s1`, for which, for the setting “30 µM, 30.03 µM”, the “Percent Effect” value amounted to 52.82%. Take `CC(CNCc1ccc(Cl)cc1)Oc1ccccn1.Cl` (centres undefined): where the note is “30 µM, 30.03 µM”, the “Percent Effect” value is reported as -4.288%. The same measure, in the same setting: to `O=C(C1CCC1)N1C[C@@H]2CC[C@H](C1)N(S(=O)(=O)c1cccnc1)C2` belongs -15.99%; to `COc1cc(C(=O)N2C[C@H]3CC[C@@H]2CN(Cc2cscn2)C3)ccn1`, 1.07%. Take `Cl.Fc1ccc(-c2cnc(C3CCCN3)cn2)cc1` (centres undefined): the “Percent Effect” value (30.3 µM, […]) is 19.97%. Take `CN1CCCC[C@@H]2[C@H]1[C@@H](c1ccccc1)CCN2C(=O)c1ccccn1`: the “Percent Effect” value (30.3 µM, […]) is given as 12.07%. As for `CCN(CC)S(=O)(=O)c1ccc(CCC(=O)NCc2cc(C)on2)cc1`, the “Percent Effect” value (30.3 µM, […]) is listed as -181.3%. Regarding `Cn1cc(CN2C[C@@H]3COC[C@H](C(=O)Nc4cccnc4)[C@@H]3C2)cn1.O=C(O)C(F)(F)F.O=C(O)C(F)(F)F`, where the note is “30 µM, 30.03 µM”, the “Percent Effect” value is listed as -8.066%. The same measure, in the same setting: the figure for `CSc1nccc(N2CCCC(c3nccn3C(C)C)C2)n1` (centres undefined) is -62.98%. The same measure, in the same setting: the figure for `O[C@@H]1CN(c2cnc3ccccc3n2)CC[C@H]1c1ccc2c(c1)OCO2` is -17.33%. For `Cc1cc(C)c2cc(CNCc3ccccc3)c3nn(C)c(=O)n3c2c1`, under “30.3 µM, […]”, the “Percent Effect” value is 17.22%. Same read-out and setting: the figure for `CSc1ccc(-c2nc(CN3CCNCC3C)c(C)o2)cc1` (centres undefined) is 65.66%; for `Fc1cccc(N2CCCC3(CN(Cc4cccnc4)CCO3)C2)c1.O=C(O)C(F)(F)F.O=C(O)C(F)(F)F.O=C(O)C(F)(F)F` (centres undefined) it is 86.99%.

On to `CCNC(=O)NC[C@H]1COCc2nc3cc(C)ccc3n21`, for which the “Percent Effect” value (30.3 µM, […]) worked out at 32.27%. Still for that read-out and setting: the figure for `CN(C)CC1(O)CCN(S(=O)(=O)c2cccc(F)c2)C1` (centres undefined) is -12.71%.

For `CC(Nc1cccc(F)c1C#N)c1cccc(S(N)(=O)=O)c1` (centres undefined), for the setting “30 µM, 30.03 µM”, the “Percent Effect” value amounted to 70.17%. With `COc1ccc(C)cc1NC(=O)Nc1cnc(N2CCN(C)CC2)nc1`, the “Percent Effect” value (30 µM, 30.03 µM) amounted to 53.87%. The same measure, in the same setting: the figure for `COc1cccc(-c2nc(C)c(C(=O)NCCC(=O)O)s2)c1` is -31.35%; for `CC1=C[C@@H](CN2CCCC2)[C@H](C(C)C)C[C@H]1Cc1nnc(C)o1` it is 17.59%. In the case of `CS(=O)(=O)N1Cc2ccccc2C2(CCN(C(=O)c3ccno3)CC2)C1`, the “Percent Effect” value (30.3 µM, […]) is reported as -25.32%. On the same count and under the same terms, the figure for `Cc1nnc([C@@]23CCO[C@@H]2CCN(S(=O)(=O)c2ccccc2)C3)o1` is -46.55%. In the case of `O=C(Nc1cccc(CN2CCOC2=O)c1)N1CCSCC1`, where the note is “30 µM, 30.03 µM”, the “Percent Effect” value was 53.61%. In the case of `Cc1nnc(NC(=O)c2cc(S(=O)(=O)N3CCSCC3)c[nH]2)s1`, the “Percent Effect” value (30 µM, 30.03 µM) is 37.66%. On to `C1CC(N2C[C@@H]3COC[C@]3(COCC3CCOCC3)C2)C1.O=C(O)C(F)(F)F`, for which the “Percent Effect” value (30.3 µM, […]) is recorded as -71.78%. The same measure, in the same setting: the figure for `Cc1ccc(C(=O)N2C[C@@H]3CN(c4ncccn4)C[C@@H]3C2)cc1` is -8.111%. `CSc1ccc(-c2nc(CN3CCC(NC(C)=O)CC3)c(C)o2)cc1`: under “30 µM, 30.03 µM”, the “Percent Effect” value was 23.08%. On to `CN(C)CCn1c([C@@H]2CCCO2)cc2cccnc21.Cl`, for which, for the setting “30.3 µM, […]”, the “Percent Effect” value is -17.47%.

`CCO[C@@H]1CCN(c2ccc(C)nn2)[C@@H]1Cc1cnn(C)c1`: where the note is “30.3 µM, […]”, the “Percent Effect” value is given as -24.65%. As to `O=C(O)C(F)(F)F.O=C(O)C(F)(F)F.O=C(O)C(F)(F)F.O=C(O)c1c(-c2cncnc2)ncc2c1CCN(Cc1cccnc1)C2`, the “Percent Effect” value (30.3 µM, […]) was -22.43%.

Consider `COC(=O)CN1CC(c2nc(Cc3ccccc3)no2)C1.O=C(O)C(=O)O`, for which, under “30 µM, 30.03 µM”, the “Percent Effect” value is on record as 101%. As to `CCCN(CCC)c1ncc(S(=O)(=O)c2ccc(C)cc2)c(N)n1`, the “Percent Effect” value (30.3 µM, […]) came to 0.2073%. Take `CCc1c(C)nc(-n2nc(C3CC3)cc2NC(C)=O)[nH]c1=O`: the “Percent Effect” value (30 µM, 30.03 µM) was determined as -1.646%.

On to `COc1cccc(-c2cc(NCCO)nc3[nH]ccc23)n1`, for which, under “30.3 µM, […]”, the “Percent Effect” value is recorded as -6.078%. With `CCCc1cncnc1N1CCC(NCc2ccc(O)cc2)CC1`, the “Percent Effect” value (30 µM, 30.03 µM) came out at 63.63%. On the same count and under the same terms, the figure for `O=c1c(CN2CCCCCC2)coc(O)c1CN1CCCCCC1` is 14.22%. In the case of `Cc1cccc(CN2CCO[C@@H]3CC(COc4ccccn4)C[C@H]32)n1.O=C(O)C(F)(F)F.O=C(O)C(F)(F)F` (some centres undefined), the “Percent Effect” value (30.3 µM, […]) is given as -29.04%. On to `CN(c1ncnc2ccccc12)C1CCCN(c2cccnn2)C1` (centres undefined), for which the “Percent Effect” value (30.3 µM, […]) is recorded as -20.2%.

`O=C(NCCC1COc2ccccc2O1)c1ccc(-c2cc[nH]n2)nc1` (centres undefined): the “Percent Effect” value (30 µM, 30.03 µM) came out at 51.23%.
